# Source: the supplement of paper PMC8728848
# Shown is part of a subset that was picked to be rich in the strongest signals.
# B1: Epa13 (Candida glabrata) (protein)
# chain: MGSSHHHHHHSSGLVPRGSHMASDSSENGYAHGCSPSIRAKLKPGLSMEIYSYALRPTDDHCWDSAYLDPMFPRTGYLTHKLLGKAEGIIGPLNFLAKNPACIPAVSTLPLAFHFPKPFTITNFTMLLYGYLSPKKTGKYTFKLLADDLLLMNFGADNAFDCCSHDATKDNIGEYVAYSVWPGVNKNVTVYLESGIYYPLRLFFNNRDAIAQLDFAYYFNDSPIRQTDFSGMFFSIPDSVKCPANI
# How the values were obtained:
# Assay in all cases: glycan array binding signal (z-score within array); higher = stronger binding
# Details in all cases: glycan notation: IUPAC condensed, linker removed
# [1] = molecular target: Gal(b1-4)GlcNAc(a1-6)Gal(b1-4)GlcNAc
# How it was run: (§1)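 The binding signal is a Z-score computed within each array. Data were drawn from 3228 arrays in the Consortium for Functional Glycomics database, restricted to those with a known protein sequence. Scores were averaged over arrays of the same protein sequence at different concentrations or buffers, and over linkers, and negative values can be taken as non-binding.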
# [2] = molecular target: Gal(b1-4)GlcNAc(b1-2)[Gal(b1-4)GlcNAc(b1-6)]Man(a1-6)[GlcNAc(b1-4)][Gal(b1-4)GlcNAc(b1-2)[Gal(b1-4)GlcNAc(b1-4)]Man(a1-3)]Man(b1-4)GlcNAc(b1-4)[Fuc(a1-6)]GlcNAc
# How it was run: as §1
# [3] = molecular target: Gal(b1-4)GlcNAc(b1-3)Gal(b1-4)GlcNAc
# How it was run: as §1
# Gal4S6S(b1-4)GlcNAc = molecular target: Gal4S6S(b1-4)GlcNAc
# How it was run: as §1
# Gal6S(b1-4)GlcNAc = molecular target: Gal6S(b1-4)GlcNAc
# How it was run: as §1
# Gal6S(b1-4)GlcNAc6S = molecular target: Gal6S(b1-4)GlcNAc6S
# How it was run: as §1
# [4] = molecular target: GalNAc(b1-3)Gal(a1-4)Gal(b1-4)GlcNAc
# How it was run: as §1
# Glc(a1-4)Glc = molecular target: Glc(a1-4)Glc
# How it was run: as §1
# [5] = molecular target: GlcNAc(a1-4)Gal(b1-4)GlcNAc(b1-3)Gal(b1-4)GlcNAc
# How it was run: as §1
# [6] = molecular target: GlcNAc(a1-4)Gal(b1-4)GlcNAc(b1-3)Gal(b1-4)[Fuc(a1-3)]GlcNAc(b1-3)Gal(b1-4)[Fuc(a1-3)]GlcNAc
# How it was run: as §1
# [7] = molecular target: GlcNAc(b1-2)Man(a1-3)[GlcNAc(b1-4)][GlcNAc(b1-2)Man(a1-6)]Man(b1-4)GlcNAc(b1-4)[Fuc(a1-6)]GlcNAc
# How it was run: as §1
# [8] = molecular target: GlcNAc(b1-2)[GlcNAc(b1-4)]Man(a1-3)[GlcNAc(b1-2)Man(a1-6)]Man(b1-4)GlcNAc(b1-4)GlcNAc
# How it was run: as §1
# [9] = molecular target: GlcNAc(b1-2)[GlcNAc(b1-4)]Man(a1-3)[GlcNAc(b1-4)][GlcNAc(b1-2)Man(a1-6)]Man(b1-4)GlcNAc(b1-4)GlcNAc
# How it was run: as §1
# GlcNAc(b1-3)Gal = molecular target: GlcNAc(b1-3)Gal
# How it was run: as §1
# [10] = molecular target: GlcNAc(b1-3)Gal(b1-4)GlcNAc(b1-2)[GlcNAc(b1-3)Gal(b1-4)GlcNAc(b1-6)]Man(a1-6)[GlcNAc(b1-3)Gal(b1-4)GlcNAc(b1-2)Man(a1-3)]Man(b1-4)GlcNAc(b1-4)GlcNAc
# How it was run: as §1
# [11] = molecular target: Neu5Ac(a2-3)Gal(b1-4)GlcNAc(b1-2)Man(a1-3)[Neu5Ac(a2-6)Gal(b1-4)GlcNAc(b1-2)Man(a1-6)]Man(b1-4)GlcNAc(b1-4)GlcNAc
# How it was run: as §1
# [12] = molecular target: Neu5Ac(a2-3)Gal6S(b1-4)[Fuc(a1-3)]GlcNAc
# How it was run: as §1
# [13] = molecular target: Neu5Ac(a2-6)Gal(b1-4)GlcNAc(b1-2)Man(a1-3)[GlcNAc(b1-2)Man(a1-6)]Man(b1-4)GlcNAc(b1-4)GlcNAc
# How it was run: as §1
# [14] = molecular target: Neu5Ac(a2-6)Gal(b1-4)GlcNAc(b1-3)Gal(b1-4)GlcNAc
# How it was run: as §1
# [15] = molecular target: Neu5Ac(a2-6)Gal(b1-4)GlcNAc(b1-3)Gal(b1-4)GlcNAc(b1-3)GalNAc
# How it was run: as §1
# [16] = molecular target: Neu5Ac(a2-6)Gal(b1-4)GlcNAc(b1-6)[Gal(b1-3)]GalNAc
# How it was run: as §1
# [17] = molecular target: Neu5Ac(a2-8)Neu5Ac(a2-3)Gal(b1-4)GlcNAc
# How it was run: as §1
# Neu5Ac(b2-6)GalNAc = molecular target: Neu5Ac(b2-6)GalNAc
# How it was run: as §1
binder,measurement,setting,value
B1,glycan array binding signal (z-score),[1],0.075
same,glycan array binding signal (z-score),[2],-0.476
same,glycan array binding signal (z-score),[3],-0.291
same,glycan array binding signal (z-score),Gal4S6S(b1-4)GlcNAc,-0.32
same,glycan array binding signal (z-score),Gal6S(b1-4)GlcNAc,0.111
same,glycan array binding signal (z-score),Gal6S(b1-4)GlcNAc6S,2.69
same,glycan array binding signal (z-score),[4],-0.05
same,glycan array binding signal (z-score),Glc(a1-4)Glc,-0.521
same,glycan array binding signal (z-score),[5],0.04
same,glycan array binding signal (z-score),[6],-0.218
same,glycan array binding signal (z-score),[7],0.145
same,glycan array binding signal (z-score),[8],-0.393
same,glycan array binding signal (z-score),[9],-0.299
same,glycan array binding signal (z-score),GlcNAc(b1-3)Gal,-0.445
same,glycan array binding signal (z-score),[10],0.485
same,glycan array binding signal (z-score),[11],-0.354
same,glycan array binding signal (z-score),[12],-0.54
same,glycan array binding signal (z-score),[13],-0.413
same,glycan array binding signal (z-score),[14],-0.07
same,glycan array binding signal (z-score),[15],-0.142
same,glycan array binding signal (z-score),[16],-0.381
same,glycan array binding signal (z-score),[17],-0.449
same,glycan array binding signal (z-score),Neu5Ac(b2-6)GalNAc,-0.624
